According to publication PMC7862700, “An all-to-all approach to the identification of sequence-specific readers for epigenetic DNA modifications on cytosine”:

Assays:
Assay in all cases: DAPPL (digital affinity profiling via proximity ligation, sequencing); 10 mM Tris-HCl pH 7.5, 50 mM NaCl, 1 mM DTT, 4% glycerol, room temperature, 30 min; GST-TFs on glutathione beads, 16-mer random dsDNA library, 0.1% formaldehyde crosslink after washing; high values mean tight binding
FEV = target: T1, FEV (Homo sapiens, UniProt Q99581 1-238); settings: protein: recombinant; tags: N-terminal GST; dsDNA, one strand shown
T1 sequence: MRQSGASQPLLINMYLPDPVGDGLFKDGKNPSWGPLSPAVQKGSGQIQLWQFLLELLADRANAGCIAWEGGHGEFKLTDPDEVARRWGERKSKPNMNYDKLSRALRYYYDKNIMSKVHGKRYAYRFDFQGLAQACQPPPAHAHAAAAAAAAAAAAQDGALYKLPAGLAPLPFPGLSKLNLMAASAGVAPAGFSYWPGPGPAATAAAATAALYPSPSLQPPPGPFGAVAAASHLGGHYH
Procedure, shortened: (§1)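 Binding signal is each hexamer's read frequency for a factor divided by its frequency in the tag-only sample. The factors were GST-fused human transcription factors from yeast, captured on glutathione beads, DNA-barcoded and pooled with that sample. Pools were incubated with 200 nmole of a random double-stranded 16-mer DNA library in Tris/NaCl/DTT/glycerol buffer at room temperature for 30 min, then washed, crosslinked with 0.1% formaldehyde, proximity-ligated with BsaI/T4 ligase (1 h, 37 °C), PCR-amplified and sequenced on an Illumina NextSeq500.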

ETV5 = ETV5 (Homo sapiens, UniProt P41161 1-510); settings: protein: recombinant; tags: N-terminal GST; dsDNA, one strand shown
ETV5, sequence (P41161 whole entry): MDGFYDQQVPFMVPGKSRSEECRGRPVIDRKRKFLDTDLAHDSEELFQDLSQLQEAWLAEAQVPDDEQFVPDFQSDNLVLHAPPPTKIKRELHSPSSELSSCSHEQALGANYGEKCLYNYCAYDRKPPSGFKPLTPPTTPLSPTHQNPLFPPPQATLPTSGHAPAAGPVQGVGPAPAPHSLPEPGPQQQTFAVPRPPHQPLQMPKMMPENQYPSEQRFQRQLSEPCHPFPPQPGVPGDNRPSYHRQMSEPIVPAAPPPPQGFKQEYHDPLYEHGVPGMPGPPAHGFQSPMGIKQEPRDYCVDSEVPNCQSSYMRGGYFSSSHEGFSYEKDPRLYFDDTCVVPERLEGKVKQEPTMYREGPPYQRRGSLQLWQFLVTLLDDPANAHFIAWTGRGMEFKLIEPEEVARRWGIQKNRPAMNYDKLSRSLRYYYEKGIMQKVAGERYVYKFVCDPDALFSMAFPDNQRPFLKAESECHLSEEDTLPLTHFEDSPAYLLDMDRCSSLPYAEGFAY
Procedure, shortened: as §1

HSF1 = HSF1 (Homo sapiens, UniProt Q00613 1-529); settings: protein: recombinant; tags: N-terminal GST; chain copies: 3; dsDNA, one strand shown
HSF1, sequence (Q00613 whole entry): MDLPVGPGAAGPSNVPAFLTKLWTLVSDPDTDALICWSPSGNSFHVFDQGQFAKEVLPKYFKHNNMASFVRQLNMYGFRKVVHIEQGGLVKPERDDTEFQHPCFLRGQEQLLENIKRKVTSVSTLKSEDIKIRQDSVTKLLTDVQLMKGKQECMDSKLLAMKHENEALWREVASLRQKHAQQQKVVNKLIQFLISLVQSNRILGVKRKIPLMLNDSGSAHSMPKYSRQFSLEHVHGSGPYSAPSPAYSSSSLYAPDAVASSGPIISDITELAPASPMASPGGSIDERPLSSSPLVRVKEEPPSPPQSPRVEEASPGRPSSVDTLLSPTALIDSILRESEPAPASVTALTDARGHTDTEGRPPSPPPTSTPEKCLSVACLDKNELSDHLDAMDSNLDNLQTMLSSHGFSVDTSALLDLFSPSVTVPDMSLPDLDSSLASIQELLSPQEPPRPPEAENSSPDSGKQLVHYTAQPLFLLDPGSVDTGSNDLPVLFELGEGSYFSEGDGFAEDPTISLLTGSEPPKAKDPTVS
Procedure, shortened: as §1

SPIC = target: T2, SPIC (Homo sapiens, UniProt Q8N5J4 1-248); settings: protein: recombinant; tags: N-terminal GST; dsDNA, one strand shown
T2 sequence: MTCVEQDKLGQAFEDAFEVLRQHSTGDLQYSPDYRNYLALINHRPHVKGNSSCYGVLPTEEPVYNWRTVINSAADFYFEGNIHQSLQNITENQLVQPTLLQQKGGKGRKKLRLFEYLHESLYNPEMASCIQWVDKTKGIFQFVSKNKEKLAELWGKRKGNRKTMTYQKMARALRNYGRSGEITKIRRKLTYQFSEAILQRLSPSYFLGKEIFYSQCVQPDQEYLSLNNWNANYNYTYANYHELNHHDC
Procedure, shortened: as §1

ELF4 = ELF4 (Homo sapiens, UniProt Q99607 1-663); settings: protein: recombinant; tags: N-terminal GST; dsDNA, one strand shown
ELF4, sequence (Q99607 whole entry): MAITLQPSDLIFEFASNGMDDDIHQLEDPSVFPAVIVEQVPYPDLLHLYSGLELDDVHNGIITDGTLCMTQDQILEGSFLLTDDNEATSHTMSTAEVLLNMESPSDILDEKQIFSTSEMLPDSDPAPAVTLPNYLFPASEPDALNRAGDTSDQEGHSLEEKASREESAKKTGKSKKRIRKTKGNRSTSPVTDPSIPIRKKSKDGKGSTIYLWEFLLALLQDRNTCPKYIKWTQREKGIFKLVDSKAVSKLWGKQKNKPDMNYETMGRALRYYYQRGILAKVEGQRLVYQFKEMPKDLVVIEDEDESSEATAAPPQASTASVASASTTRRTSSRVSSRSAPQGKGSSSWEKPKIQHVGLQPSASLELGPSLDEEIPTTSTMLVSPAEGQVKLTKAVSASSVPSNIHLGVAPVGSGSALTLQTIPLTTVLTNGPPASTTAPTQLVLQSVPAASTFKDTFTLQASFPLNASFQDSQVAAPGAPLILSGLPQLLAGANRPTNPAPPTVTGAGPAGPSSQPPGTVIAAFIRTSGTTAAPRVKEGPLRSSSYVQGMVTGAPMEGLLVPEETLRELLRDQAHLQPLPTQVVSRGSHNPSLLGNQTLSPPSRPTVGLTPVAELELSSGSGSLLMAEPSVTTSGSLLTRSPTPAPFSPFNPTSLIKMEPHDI
Procedure, shortened: as §1

ELK4 = target: T3, ELK4 (Homo sapiens, UniProt P28324-2 1-405); settings: protein: recombinant; tags: N-terminal GST; dsDNA, one strand shown
T3 sequence: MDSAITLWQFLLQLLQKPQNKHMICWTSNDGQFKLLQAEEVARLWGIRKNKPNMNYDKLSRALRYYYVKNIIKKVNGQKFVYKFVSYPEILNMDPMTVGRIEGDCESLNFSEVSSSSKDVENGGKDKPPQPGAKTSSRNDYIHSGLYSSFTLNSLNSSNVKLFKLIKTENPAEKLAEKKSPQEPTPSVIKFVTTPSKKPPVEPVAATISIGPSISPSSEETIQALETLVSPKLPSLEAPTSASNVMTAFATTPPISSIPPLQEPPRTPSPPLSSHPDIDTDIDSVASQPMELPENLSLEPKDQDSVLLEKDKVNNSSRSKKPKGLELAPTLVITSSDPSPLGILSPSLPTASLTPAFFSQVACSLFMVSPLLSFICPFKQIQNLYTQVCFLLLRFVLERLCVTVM
Procedure, shortened: as §1

ETV2 = target: T4, ETV2 (Homo sapiens, UniProt O00321 1-342); settings: protein: recombinant; tags: N-terminal GST; dsDNA, one strand shown
T4 sequence: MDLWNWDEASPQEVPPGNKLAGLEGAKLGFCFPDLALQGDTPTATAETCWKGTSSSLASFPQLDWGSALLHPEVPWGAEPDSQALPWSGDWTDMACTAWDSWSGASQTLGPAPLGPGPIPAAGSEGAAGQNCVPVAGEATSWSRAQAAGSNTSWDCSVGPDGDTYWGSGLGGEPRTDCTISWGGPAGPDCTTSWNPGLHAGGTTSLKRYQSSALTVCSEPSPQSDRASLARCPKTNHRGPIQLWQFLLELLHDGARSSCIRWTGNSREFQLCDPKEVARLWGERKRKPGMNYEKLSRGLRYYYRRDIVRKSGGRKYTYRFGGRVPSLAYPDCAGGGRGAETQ
Procedure, shortened: as §1

ELF3 = target: T5, ELF3 (Homo sapiens, UniProt P78545 1-371); settings: protein: recombinant; tags: N-terminal GST; dsDNA, one strand shown
T5 sequence: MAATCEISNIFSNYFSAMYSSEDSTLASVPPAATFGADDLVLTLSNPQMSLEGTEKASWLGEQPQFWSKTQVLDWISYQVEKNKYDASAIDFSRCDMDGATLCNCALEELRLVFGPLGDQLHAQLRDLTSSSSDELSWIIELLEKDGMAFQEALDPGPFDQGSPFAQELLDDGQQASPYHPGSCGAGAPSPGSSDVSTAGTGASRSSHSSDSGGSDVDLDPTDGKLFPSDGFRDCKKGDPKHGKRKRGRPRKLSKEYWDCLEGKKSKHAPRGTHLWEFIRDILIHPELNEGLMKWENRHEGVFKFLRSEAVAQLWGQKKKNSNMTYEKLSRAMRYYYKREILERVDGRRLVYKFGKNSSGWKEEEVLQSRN
Procedure, shortened: as §1

CRX = CRX (Homo sapiens, UniProt O43186 1-299); settings: protein: recombinant; tags: N-terminal GST; dsDNA, one strand shown
CRX, sequence (O43186 whole entry): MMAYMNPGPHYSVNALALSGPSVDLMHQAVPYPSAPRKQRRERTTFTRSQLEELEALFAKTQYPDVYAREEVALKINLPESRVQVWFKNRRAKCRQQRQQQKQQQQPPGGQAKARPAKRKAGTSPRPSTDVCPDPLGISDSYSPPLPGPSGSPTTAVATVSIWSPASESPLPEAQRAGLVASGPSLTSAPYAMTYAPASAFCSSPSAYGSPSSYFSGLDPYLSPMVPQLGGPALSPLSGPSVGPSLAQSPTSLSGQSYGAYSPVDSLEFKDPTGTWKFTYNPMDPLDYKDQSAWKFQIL
Procedure, shortened: as §1

ETV1 = ETV1 (Homo sapiens, UniProt P50549 1-477); settings: protein: recombinant; tags: N-terminal GST; dsDNA, one strand shown
ETV1, sequence (P50549 whole entry): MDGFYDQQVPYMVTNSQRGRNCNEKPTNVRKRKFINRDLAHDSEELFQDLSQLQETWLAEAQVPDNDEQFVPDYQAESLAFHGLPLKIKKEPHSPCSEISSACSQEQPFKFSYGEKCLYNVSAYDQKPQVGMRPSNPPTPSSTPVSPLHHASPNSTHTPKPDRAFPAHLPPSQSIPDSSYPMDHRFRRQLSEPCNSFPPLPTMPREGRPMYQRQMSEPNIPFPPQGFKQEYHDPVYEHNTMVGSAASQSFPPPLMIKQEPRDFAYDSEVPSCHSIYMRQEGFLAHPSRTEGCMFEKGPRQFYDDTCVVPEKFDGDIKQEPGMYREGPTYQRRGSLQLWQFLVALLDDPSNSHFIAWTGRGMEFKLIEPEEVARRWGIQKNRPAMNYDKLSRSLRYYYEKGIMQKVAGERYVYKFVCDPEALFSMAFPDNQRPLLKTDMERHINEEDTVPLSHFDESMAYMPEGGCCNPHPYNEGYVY
Procedure, shortened: as §1

ERF = target: T6, ERF (Homo sapiens, UniProt P50548 1-548); settings: protein: recombinant; tags: N-terminal GST; dsDNA, one strand shown
T6 sequence: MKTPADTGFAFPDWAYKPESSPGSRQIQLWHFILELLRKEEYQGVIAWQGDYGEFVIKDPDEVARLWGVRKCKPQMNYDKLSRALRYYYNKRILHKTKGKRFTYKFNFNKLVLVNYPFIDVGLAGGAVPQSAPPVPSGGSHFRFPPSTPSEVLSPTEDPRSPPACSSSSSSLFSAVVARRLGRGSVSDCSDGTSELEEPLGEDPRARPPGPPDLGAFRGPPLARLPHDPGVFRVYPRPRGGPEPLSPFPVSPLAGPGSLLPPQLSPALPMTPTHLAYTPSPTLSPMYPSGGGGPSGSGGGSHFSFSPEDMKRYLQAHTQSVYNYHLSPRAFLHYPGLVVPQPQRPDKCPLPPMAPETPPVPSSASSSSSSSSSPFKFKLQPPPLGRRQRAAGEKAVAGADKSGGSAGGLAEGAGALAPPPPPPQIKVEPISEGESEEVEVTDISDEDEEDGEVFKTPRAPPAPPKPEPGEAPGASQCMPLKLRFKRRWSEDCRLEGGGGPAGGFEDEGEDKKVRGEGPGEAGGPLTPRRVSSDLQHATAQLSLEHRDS
Procedure, shortened: as §1

ETV3L = target: T7, ETV3L (Homo sapiens, UniProt Q6ZN32 1-361); settings: protein: recombinant; tags: N-terminal GST; dsDNA, one strand shown
T7 sequence: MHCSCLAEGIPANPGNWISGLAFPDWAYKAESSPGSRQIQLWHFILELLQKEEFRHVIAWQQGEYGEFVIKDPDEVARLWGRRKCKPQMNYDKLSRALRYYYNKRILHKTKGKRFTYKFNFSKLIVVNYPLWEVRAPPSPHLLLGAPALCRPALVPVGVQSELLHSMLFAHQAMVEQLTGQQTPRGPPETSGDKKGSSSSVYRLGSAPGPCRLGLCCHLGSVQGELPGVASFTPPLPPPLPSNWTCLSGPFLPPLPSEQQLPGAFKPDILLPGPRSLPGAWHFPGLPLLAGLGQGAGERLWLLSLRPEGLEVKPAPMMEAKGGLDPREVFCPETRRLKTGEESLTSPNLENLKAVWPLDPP
Procedure, shortened: as §1

ETS2 = target: T8, ETS2 (Homo sapiens, UniProt P15036 1-469); settings: protein: recombinant; tags: N-terminal GST; dsDNA, one strand shown
T8 sequence: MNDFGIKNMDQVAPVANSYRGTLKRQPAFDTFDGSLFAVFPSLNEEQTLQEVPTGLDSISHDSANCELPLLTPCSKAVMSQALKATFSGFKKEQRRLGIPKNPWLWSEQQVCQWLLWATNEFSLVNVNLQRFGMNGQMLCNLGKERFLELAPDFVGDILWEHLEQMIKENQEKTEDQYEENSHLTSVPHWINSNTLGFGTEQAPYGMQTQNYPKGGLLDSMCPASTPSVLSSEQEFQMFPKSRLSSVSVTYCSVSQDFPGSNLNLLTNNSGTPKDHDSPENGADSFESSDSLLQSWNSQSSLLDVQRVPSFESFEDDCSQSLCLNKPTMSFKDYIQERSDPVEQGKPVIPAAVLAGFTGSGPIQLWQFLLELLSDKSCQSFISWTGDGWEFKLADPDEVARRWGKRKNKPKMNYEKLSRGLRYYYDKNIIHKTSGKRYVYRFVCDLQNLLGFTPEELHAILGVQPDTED
Procedure, shortened: as §1

SPDEF = target: T9, SPDEF (Homo sapiens, UniProt O95238 1-335); settings: protein: recombinant; tags: N-terminal GST; dsDNA, one strand shown
T9 sequence: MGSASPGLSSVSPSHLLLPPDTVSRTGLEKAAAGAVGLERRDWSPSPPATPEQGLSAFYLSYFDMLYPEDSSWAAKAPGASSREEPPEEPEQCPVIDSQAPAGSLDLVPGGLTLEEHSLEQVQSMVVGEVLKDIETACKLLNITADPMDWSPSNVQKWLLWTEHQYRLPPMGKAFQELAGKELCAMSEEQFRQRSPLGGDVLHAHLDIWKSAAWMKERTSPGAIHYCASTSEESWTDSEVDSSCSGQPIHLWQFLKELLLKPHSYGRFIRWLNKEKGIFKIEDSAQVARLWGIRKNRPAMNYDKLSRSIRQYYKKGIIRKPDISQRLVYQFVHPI
Procedure, shortened: as §1

ETV7 = target: T10, ETV7 (Homo sapiens, UniProt Q9Y603 1-341); settings: protein: recombinant; tags: N-terminal GST; dsDNA, one strand shown
T10 sequence: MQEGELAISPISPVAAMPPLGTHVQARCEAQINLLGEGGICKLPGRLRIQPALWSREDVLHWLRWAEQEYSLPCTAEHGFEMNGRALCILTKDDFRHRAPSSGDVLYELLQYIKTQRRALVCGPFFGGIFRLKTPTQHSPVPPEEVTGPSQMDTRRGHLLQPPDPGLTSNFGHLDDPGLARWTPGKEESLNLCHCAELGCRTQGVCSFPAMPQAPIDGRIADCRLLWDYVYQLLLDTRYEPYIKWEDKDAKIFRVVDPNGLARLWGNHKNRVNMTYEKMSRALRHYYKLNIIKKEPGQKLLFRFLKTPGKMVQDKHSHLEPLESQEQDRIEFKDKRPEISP
Procedure, shortened: as §1

ELF5 = target: T11, ELF5 (Homo sapiens, UniProt Q9UKW6-2 1-255); settings: protein: recombinant; tags: N-terminal GST; dsDNA, one strand shown
T11 sequence: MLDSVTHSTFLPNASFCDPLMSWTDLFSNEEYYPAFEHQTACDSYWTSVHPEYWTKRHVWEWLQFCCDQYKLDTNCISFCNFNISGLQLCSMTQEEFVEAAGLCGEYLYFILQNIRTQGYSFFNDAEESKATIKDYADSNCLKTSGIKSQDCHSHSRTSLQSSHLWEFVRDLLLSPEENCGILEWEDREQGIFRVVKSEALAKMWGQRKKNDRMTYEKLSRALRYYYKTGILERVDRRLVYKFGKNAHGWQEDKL
Procedure, shortened: as §1

ETV3 = target: T12, ETV3 (Homo sapiens, UniProt P41162-2 1-143); settings: protein: recombinant; tags: N-terminal GST; dsDNA, one strand shown
T12 sequence: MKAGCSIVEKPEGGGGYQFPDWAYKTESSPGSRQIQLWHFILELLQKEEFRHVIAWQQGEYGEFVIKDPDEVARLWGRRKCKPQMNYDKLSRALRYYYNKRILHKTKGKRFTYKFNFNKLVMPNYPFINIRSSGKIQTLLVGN
Procedure, shortened: as §1

ETV6 = ETV6 (Homo sapiens, UniProt P41212 1-452); settings: protein: recombinant; tags: N-terminal GST; dsDNA, one strand shown
ETV6, sequence (P41212 whole entry): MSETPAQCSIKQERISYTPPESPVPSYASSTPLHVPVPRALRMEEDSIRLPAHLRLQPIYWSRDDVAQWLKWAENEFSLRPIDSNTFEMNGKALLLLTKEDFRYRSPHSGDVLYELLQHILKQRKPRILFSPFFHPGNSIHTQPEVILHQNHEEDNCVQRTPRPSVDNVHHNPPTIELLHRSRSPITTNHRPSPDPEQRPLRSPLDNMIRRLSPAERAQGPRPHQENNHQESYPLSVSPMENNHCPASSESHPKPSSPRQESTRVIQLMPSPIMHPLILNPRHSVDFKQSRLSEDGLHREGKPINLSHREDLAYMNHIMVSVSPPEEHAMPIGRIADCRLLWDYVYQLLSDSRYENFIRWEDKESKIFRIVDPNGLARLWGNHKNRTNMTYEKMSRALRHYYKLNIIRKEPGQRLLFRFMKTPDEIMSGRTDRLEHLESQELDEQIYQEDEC
Procedure, shortened: as §1

CCGCTA
binding signal (FEV): 1.33 fold enrichment (6-mer frequency, TF over GST control)
binding signal (ETV5): 1.23 fold enrichment (6-mer frequency, TF over GST control)
binding signal (HSF1): 1.17 fold enrichment (6-mer frequency, TF over GST control)
binding signal (SPIC): 1.44 fold enrichment (6-mer frequency, TF over GST control)
binding signal (ELF4): 1.33 fold enrichment (6-mer frequency, TF over GST control)
binding signal (ELK4): 1.3 fold enrichment (6-mer frequency, TF over GST control)
binding signal (ETV2): 1.37 fold enrichment (6-mer frequency, TF over GST control)
binding signal (ELF3): 1.38 fold enrichment (6-mer frequency, TF over GST control)
binding signal (CRX): 1.28 fold enrichment (6-mer frequency, TF over GST control)
binding signal (ETV1): 1.36 fold enrichment (6-mer frequency, TF over GST control)
binding signal (ERF): 1.38 fold enrichment (6-mer frequency, TF over GST control)
binding signal (ETV3L): 1.27 fold enrichment (6-mer frequency, TF over GST control)
binding signal (ETS2): 1.32 fold enrichment (6-mer frequency, TF over GST control)
binding signal (SPDEF): 1.38 fold enrichment (6-mer frequency, TF over GST control)
binding signal (ETV7): 1.36 fold enrichment (6-mer frequency, TF over GST control)
binding signal (ELF5): 1.41 fold enrichment (6-mer frequency, TF over GST control)
binding signal (ETV3): 1.34 fold enrichment (6-mer frequency, TF over GST control)
binding signal (ETV6): 1.4 fold enrichment (6-mer frequency, TF over GST control)
